HT1080 IDH1KD tx: toxicity to HT-1080 IDH1 knockdown cells (counter line); 2% of 360,000 active; Potency, µM (top dose mostly 46.1 µM), for inactives: top-dose activity, negative = toxicity, hits mostly cytotoxic; HT-1080 IDH1 knockdown viability, ATP luminescence, 48 h;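 also: 0% = DMSO wells and -100% = cell-free medium wells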
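CellTiter-Glo luminescence after 48 h compound exposure at 37 degrees C of IDH1-knockdown HT-1080 cells in 5% FBS RPMI. %Activity scaled between DMSO wells and cell-free media wells, with curves fitted and assigned curve classes.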
HT1080-NT tox: kills 2HG-producing HT-1080-NT fibrosarcoma cells; Potency, µM (highest dose often 46.1 µM), inactives show at the highest dose activity, negative = less viability, actives largely listed as cytotoxic; 1.6% of 360,000 active; HT-1080-NT fibrosarcoma viability, CellTiter-Glo ATP luminescence, 48 h;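 also: NT is the 2HG producing partner of a matched IDH1 knockdown line; 0% = DMSO-treated cells and -100% = media-only wells without cells; nearly all actives have a fitted effect of over 55% in size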
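Fibrosarcoma NT cells, 750 per well in 5% FBS RPMI, were exposed to compound for 48 hours. Viability: CellTiter-Glo luminescence.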
KB-V1 cytotox: KB-V1 MDR subline cytotoxicity; KB-V1 MDR cells viability, CellTiter-Glo, 72 h; Potency, µM (highest dose often 46.1 µM), actives largely listed as cytotoxic; 3.4% of 400,000 active; also: % is scaled to controls: 0 for no effect and ±100 for the full control effect; nearly all actives have a fitted effect of over 60% in size
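Potencies derive from concentration-effect curves fitted to normalized luminescence (CellTiter-Glo) of KB-V1 cells treated for 72 h at 37 degrees C in phenol-red-free DMEM containing 10% FBS.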
KB-3-1 tox: KB-3-1 parental cell cytotoxicity; Potency, µM (titrated, usually from 46.1 µM), usual class: cytotoxic; AID 1347075; 1.4% of 400,000 active; KB-3-1 viability, CellTiter-Glo ATP luminescence, 72 h; also: % is scaled to controls: 0 for no effect and ±100 for the full control effect; nearly all actives have a fitted effect of over 60% in size
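Cells are dispensed, compounds pinned in, plates held at 37 °C for 72 h, then CellTiter-Glo is added and luminescence read after 10 minutes. Cell line: parental KB-3-1 in phenol-red-free DMEM, 10% FBS.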
ATXN viability: viability counter-screen for ATXN expression inhibitors. S2 cells (HEK-293 line with an ATXN2-luciferase reporter) viability, CellTiter-Fluor protease fluorescence, 24 h. Potency, µM (series often up to 56.7 µM), usual class: cytotoxic. 0.49% of 400,000 active; also: nearly all actives have a fitted effect of over 40% in size
ATXN2 expr inh: ATXN2 expression inhibition. HEK-293 ATXN2-luciferase reporter, luminescence, 24 h. Potency, µM (top dose mostly 57 µM), for inactives: at the highest dose activity change, negative = inhibition, usual class: inhibitors. 0.72% of 360,000 active; also: % is scaled to controls: 0 for no effect and ±100 for the full control effect; nearly all actives have a fitted effect of over 55% in size
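ATXN2-luciferase reporter cells (luciferase flanked by upstream and downstream ATXN2 gene portions) were treated 24 h at 37 °C with compounds at up to 57 uM. SteadyGlo luminescence gave expression; GF-AFC fluorescence gave viability.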
The depositor's hits bear a star; i = inactive; ? = inconclusive; · = not tested or not shown. This is a sample that favours compounds with a hit; in the whole collection about 6.2% have one here. Calls follow the shape of the dose curve; as a rule, active = well fitted curve in the direction sought with a large enough effect; inconclusive = small, poorly fitted or top-dose-only effect, or another doubt; inactive = no such curve, though single readings can be large; an effect the other way counts as inactive or inconclusive. Potency is read from the fitted curve at half-maximal effect.

SMILES	HT1080 IDH1KD tx	HT1080-NT tox	KB-V1 cytotox	KB-3-1 tox	ATXN viability	ATXN2 expr inh
O=C(NC(=S)N1CCN(c2ccc([N+](=O)[O-])cc2)CC1)c1ccccc1	4%	0%	i	i	i	4%
CCN(CC)CC(=O)Nc1cccc(S(=O)(=O)N2CCCC2)c1	-3%	-14%	i	i	i	-7%
COc1ccc(Nc2cc(C)nc(NCc3ccccc3)n2)cc1	21µM*	18µM*	?	?	i	-38%
CCOC(=O)C1CCC(CN(Cc2ccc(OC)cc2)S(=O)(=O)c2ccc(F)c(C(=O)Nc3ccc(C)c(C)c3)c2)CC1 (centres undefined)	·	·	i	i	i	5%
CCOc1ccccc1NC(=S)NC1CCCCC1	?	9%	23µM*	i	i	8%
COc1ccc(OC)c(NC(=O)CSc2nnnn2-c2ccc3c(c2)OCO3)c1	0%	?	?	?	i	8.9µM*
Cc1ccc(N(C)S(=O)(=O)c2cccc(C(=O)Nc3nc4ccccc4[nH]3)c2)cc1	-27%	-4%	2.3µM*	?	?	-28%
c1ccc(NNC2=NCCCCC2)cc1	4.1µM*	?	i	?	i	·
O=C(COc1cccc2c1CCN(Cc1ccc(Br)cc1)C2=O)N1CCOCC1	-2%	-14%	4.1µM*	?	i	-35%
COc1cccc(C(=O)Nc2c(C(=O)N3CCN(c4ccc(F)cc4)CC3)oc3ccccc23)c1	·	·	?	i	i	1%
Cc1cccc(OCc2nnc(SCc3cc(=O)[nH]c4ccccc34)n2-c2ccccc2)c1	-15%	2%	18µM*	i	i	4%
Cc1ccc(S(=O)(=O)Nc2ccc(Cl)cc2O)cc1	?	?	21µM*	?	·	·
COc1ccc(NC(=O)Cn2nnc(C(=O)NCc3cccs3)c2N)cc1OC	?	-23%	i	i	i	-8%
OC[C@@H]1CN(Cc2ccccc2)C[C@H](n2cnc3c(NCc4ccc(F)cc4)ncnc32)O1	6%	-15%	?	i	i	32%
COc1cc(/C=N/NC(=O)CCN2CCCCC2)ccc1O	0%	2%	i	i	?	-11%
O=C(NCC1COc2ccccc2O1)c1ccc(F)c(S(=O)(=O)N2CCOCC2)c1 (centres undefined)	-4%	-8%	?	i	i	-11%
CN(C)c1ccc(-c2noc(C3CC(=O)N(c4ccc5c(c4)OCCO5)C3)n2)cc1 (centres undefined)	·	·	?	?	i	1%
O=C(CC1N=C2c3ccccc3N=C(SCc3ccccc3Cl)N2C1=O)NCc1cccs1 (centres undefined)	·	·	i	i	·	·
CCCOC(=O)c1cccc(NC(=O)COc2ccc([N+](=O)[O-])cc2)c1	?	-11%	?	i	i	-20%
COC(=O)[C@@]1(Cc2ccc(OC)cc2)[C@@H]2C(=CC(=O)[C@H]2CC(=O)C(=O)N(C)C)CN1C(=O)c1ccccc1	?	?	?	16µM*	?	?
Cc1cc(C(=O)Nc2ccon2)cs1	-1%	3%	i	i	i	26%
COc1cc2c(NC3CCN(C)CC3)nc(N3CCCN(C)CC3)nc2cc1OCC1CCCCN1 (centres undefined)	·	·	i	?	·	·
Cc1cc(C(=O)Nc2ccccc2-c2nc(CNC(=O)c3cscn3)c(C)o2)c(C)o1	·	·	·	·	i	·
CCOc1ccccc1NC(C)C(=O)Nc1cc(C(F)(F)F)ccc1N1CCOCC1 (centres undefined)	-24%	-3%	5.8µM*	?	i	-7%
N#C/C(C(N)=O)=c1/ccc2c(c1)N1C3=C(CCCC3)CC3CCCCC31N=2 (centres undefined)	-3%	-3%	23µM*	?	?	-22%
SMILES	HT1080 IDH1KD tx	HT1080-NT tox	KB-V1 cytotox	KB-3-1 tox	ATXN viability	ATXN2 expr inh
O=C(c1ccc2[nH]ccc2c1)N1CCOc2ccc(CN3CCN(c4ccccn4)CC3)cc2C1	·	·	·	·	i	·
O=C(Nc1ccc(-c2nc3ccccc3[nH]2)cc1)C1CCCO1 (centres undefined)	11µM*	10µM*	?	?	i	-29%
COc1ccc(/C=C/C(=O)Nc2ccccc2C)cc1S(=O)(=O)N1CCOCC1	-1%	13µM*	i	?	?	·
O=S(=O)(c1ccc(Cl)cc1)N1CCN(c2nc(-c3ccccc3)nc3ccccc23)CC1	·	·	i	i	·	·
CC#CC[N+](C)(C)CCCCCCCCCC	?	-27%	i	5.8µM*	i	?
CN(Cc1ccccc1)c1nc(N)nc(Cl)c1C=O	18µM*	?	i	i	?	?
COc1ccc(CCNC2=C(Cl)C(=O)N(CCc3ccc(OC)c(OC)c3)C2=O)cc1OC	-11%	0%	21µM*	?	?	?
COc1cc2c(cc1OC)C(C)N(C(=O)Nc1ccccc1)CC2 (centres undefined)	2.6µM*	2.9µM*	?	6.5µM*	i	-12%
COc1ccccc1Nc1cc(C)nc2nc(-c3ccccc3)nn12	·	·	i	i	·	·
O=[N+]([O-])c1ccc(NS(=O)(=O)c2ccc(Cl)c(Cl)c2)cc1	18µM*	16µM*	?	?	?	?
C#CC[N+](C)(C)CCCCCCCCC	?	?	i	5.8µM*	i	?
CC1C/C(=C\c2cccnc2)C(=O)/C(=C/c2cccnc2)C1 (centres undefined)	2.9µM*	?	?	?	·	?
Cc1ccc(S(=O)(=O)N2C[C@H]3N(C(=O)OC(C)C)N(C(=O)OC(C)C)C[C@H](OC(=O)NCC4CCCCC4)[C@@]3(O)C2)cc1	?	21µM*	?	?	32µM*	-38%
O=c1ccc(S(=O)(=O)N2CCCC2)cn1Cc1nc(-c2ccc(F)cc2)no1	0%	0%	?	i	i	3%
COc1cc(Nc2ccn3nc(-c4ccccc4Cl)cc3n2)cc(OC)c1OC	-21%	23µM*	i	?	?	-36%
O=C(Cc1ccc(F)cc1)NCc1ccc2c(c1)CCN2C(=O)c1ccc(F)cc1	·	·	i	i	·	·
COc1cc2cnc(-c3ccccc3)c(-c3ccc(C#N)cc3)c2cc1OC	9%	0%	i	13µM*	?	?
COc1cccc(CN2C(=O)c3ccccc3Sc3ccc(C(=O)NCc4ccccc4)cc32)c1	·	·	i	i	i	1%
COC(=O)c1scc(C)c1NC(=O)c1ccc(Cl)cc1	0%	1%	i	i	·	-7%
COC(=O)c1cc2oc3ccccc3c2n1Cc1cccc(C)c1	·	·	i	i	i	3%
O=C(Cn1c(=O)n(Cc2ccc(C(=O)NCc3ccc4c(c3)OCO4)cc2)c(=O)c2ccccc21)Nc1ccc(F)cc1F	·	·	i	i	i	-2%
CC(C)(C)C(=O)/C(=C/c1ccncc1)n1cncn1	7.3µM*	7.3µM*	?	6.5µM*	·	16µM*
